PubChem BioAssay (EPA / NIEHS)
The source made the active and inactive calls. The calls were made as follows: active = hit-call score of the fitted dose curve at least 0.9, where 1 is the maximum; inactive = score below 0.9.

Columns and labels:
Conditions in all cases: mRNA level, 48 h; actives raise or lower the signal
[1] = read-out: Bcl-2 (BID) gene, BID (gene 637); test: LTEA_HepaRG_BID: Life Technologies and Expression Analysis (LTEA) Assay for Bcl-2 (BID) gene using HepaRG (AID 2283476)
Procedure, shortened: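 Gene expression by qRT-PCR in HepaRG cells after 48 h exposure, duplicate wells, eight half-log concentrations topping at 100 uM in 0.5% DMSO. Normalized to ACTB, GAPDH, POLR2A; bidirectional fitting relative to DMSO.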

Caspase-3 (Homo sapiens) = Caspase-3 (Homo sapiens) (UniProt P42574); test: LTEA_HepaRG_CASP3: Life Technologies and Expression Analysis (LTEA) Assay for cysteine-aspartic acid protease (CASP3) using HepaRG (AID 2283477)
Sequence of Caspase-3 (Homo sapiens) (P42574 whole entry, looked up): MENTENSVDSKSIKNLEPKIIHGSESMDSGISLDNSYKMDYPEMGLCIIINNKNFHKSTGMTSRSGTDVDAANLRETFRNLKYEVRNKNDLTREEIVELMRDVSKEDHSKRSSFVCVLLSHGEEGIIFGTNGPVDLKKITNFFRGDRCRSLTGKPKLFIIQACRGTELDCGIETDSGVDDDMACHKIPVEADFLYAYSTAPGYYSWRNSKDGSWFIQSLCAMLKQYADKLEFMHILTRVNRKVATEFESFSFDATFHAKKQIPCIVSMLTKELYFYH
Procedure, shortened: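 Expression of CASP3 was quantified by TaqMan qRT-PCR against three housekeeping genes (ACTB, GAPDH, POLR2A), bidirectionally versus 0.5% DMSO. HepaRG cultures received compounds in duplicate, top 100 uM with half-log steps, for 48 h in serum-free induction medium.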

[2] = read-out: Cytochrome P450 (CYP24A1), CYP24A1 (gene 1591); test: LTEA_HepaRG_CYP24A1: Life Technologies and Expression Analysis (LTEA) Assay for Cytochrome P450 (CYP24A1) using HepaRG (AID 2283478)
Procedure, shortened: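 mRNA of CYP24A1 quantified by TaqMan qRT-PCR (ACTB/GAPDH/POLR2A normalization) after 48 h chemical exposure of HepaRG cells, top concentration 100 uM, half-log steps, 0.5% DMSO vehicle, duplicates. Curves fitted bidirectionally against DMSO baseline.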

[3] = read-out: Cytochrome P450 (CYP1A2), CYP1A2 (gene 1544); test: LTEA_HepaRG_CYP1A2: Life Technologies and Expression Analysis (LTEA) Assay for Cytochrome P450 (CYP1A2) using HepaRG (AID 2283479)
Procedure, shortened: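 CYP1A2 transcript measured by TaqMan qRT-PCR against three housekeeping genes after 48-hour chemical exposure of HepaRG cells. Eight-point half-log series topping at 100 uM in 0.5% DMSO, duplicates; gain or loss fitted relative to vehicle.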

[4] = read-out: Cytochrome P450 (CYP2B6), CYP2B6 (gene 1555); test: LTEA_HepaRG_CYP2B6: Life Technologies and Expression Analysis (LTEA) Assay for Cytochrome P450 (CYP2B6) using HepaRG (AID 2283481)
Procedure, shortened: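 CYP2B6 transcript level quantified by qRT-PCR against three housekeeping genes, fitted bidirectionally relative to DMSO. HepaRG cultures received chemicals for 48 h, 8-point half-log series from 100 uM in 0.5% DMSO, duplicate wells, serum-free induction medium.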

[5] = read-out: Cytochrome P450 2C19 (Homo sapiens) (UniProt P33261); test: LTEA_HepaRG_CYP2C19: Life Technologies and Expression Analysis (LTEA) Assay for CYP2C19 using HepaRG (AID 2283482)
Procedure, shortened: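 CYP2C19 transcript levels by qRT-PCR, normalized to three housekeeping genes, in HepaRG cells after 48 h chemical exposure. Eight-point half-log series topping at 100 uM, 0.5% DMSO vehicle. Increases and decreases both fitted against DMSO.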

CYP2C8 (gene 1558) = test: LTEA_HepaRG_CYP2C8: Life Technologies and Expression Analysis (LTEA) Assay for CYP2C8 using HepaRG (AID 2283483)
Procedure, shortened: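 Differentiated HepaRG cells in serum-free induction medium exposed 48 h in duplicate to 8 half-log concentrations from 100 uM in 0.5% DMSO. CYP2C8 mRNA by qRT-PCR normalized to ACTB, GAPDH, POLR2A; bidirectional fit versus DMSO.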

CYP2E1 (gene 1571) = test: LTEA_HepaRG_CYP2E1: Life Technologies and Expression Analysis (LTEA) Assay for CYP2E1 using HepaRG (AID 2283485)
Procedure, shortened: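 HepaRG cells, plated 48 h, then exposed 48 h in serum-free induction medium to eight half-log concentrations from 100 uM in 0.5% DMSO, duplicate. CYP2E1 mRNA by qRT-PCR, normalized to ACTB/GAPDH/POLR2A; bidirectional fit versus DMSO.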

CYP4A11 (gene 1579) = test: LTEA_HepaRG_CYP4A11: Life Technologies and Expression Analysis (LTEA) Assay for CYP4A11 using HepaRG (AID 2283486)
Procedure, shortened: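 Readout is CYP4A11 transcript level by qRT-PCR, normalized to three housekeeping genes and fitted bidirectionally against 0.5% DMSO. Human HepaRG cells were treated 48 h, in duplicate, with an 8-point half-log series topping at 100 uM.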

[6] = read-out: Cytochrome P450 3A4 (Homo sapiens) (UniProt P08684); test: LTEA_HepaRG_CYP3A4: Life Technologies and Expression Analysis (LTEA) Assay for CYP3A4 using HepaRG (AID 2283487)
Procedure, shortened: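 CYP3A4 transcript measured by TaqMan qRT-PCR and normalized to three housekeeping genes after 48 h chemical exposure of human HepaRG cells. Top concentration 100 uM, half-log steps, 0.5% DMSO vehicle; gain or loss fitted against DMSO baseline.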

[7] = read-out: Pro-epidermal growth factor (Homo sapiens) (UniProt P01133); test: LTEA_HepaRG_EGF: Life Technologies and Expression Analysis (LTEA) Assay for Epidermal growth factor (EGF) using HepaRG (AID 2283489)
Procedure, shortened: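 EGF transcript measured by Fluidigm TaqMan qRT-PCR with three housekeeping genes for normalization, 48 h after dosing HepaRG cultures in duplicate (top 100 uM, half-log steps, 0.5% DMSO vehicle). Gain or loss relative to DMSO fitted.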

[8] = read-out: Early growth response protein 1 (EGR1) transcription factor, EGR1 (gene 1958); test: LTEA_HepaRG_EGR1: Life Technologies and Expression Analysis (LTEA) Assay for Early growth response protein 1 (EGR1) transcription factor using HepaRG (AID 2283490)
Procedure, shortened: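 Differentiated HepaRG cells in serum-free induction medium exposed 48 hours, duplicate, to 8 half-log concentrations up to 100 uM in 0.5% DMSO. EGR1 mRNA measured by TaqMan qRT-PCR, normalized to ACTB, GAPDH, POLR2A; bidirectional fit versus DMSO.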

[9] = read-out: Cytochrome P450 3A7 (Homo sapiens) (UniProt P24462); test: LTEA_HepaRG_CYP3A7: Life Technologies and Expression Analysis (LTEA) Assay for CYP3A7 using HepaRG (AID 2283492)
Procedure, shortened: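 CYP3A7 transcript measured by qRT-PCR (ACTB, GAPDH, POLR2A normalization) after 48 h chemical exposure of HepaRG cells in duplicate. Eight half-log concentrations, maximum 100 uM, 0.5% DMSO vehicle; bidirectional curve fitting against DMSO baseline.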

CYP3A5 (gene 1577) = test: LTEA_HepaRG_CYP3A5: Life Technologies and Expression Analysis (LTEA) Assay for CYP3A5 using HepaRG (AID 2283493)
Procedure, shortened: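 HepaRG cells, plated 48 h then in serum-free induction medium, dosed in duplicate for 48 h with eight half-log concentrations up to 100 uM in 0.5% DMSO. Gene mRNA by Fluidigm TaqMan qRT-PCR, normalized to ACTB, GAPDH, POLR2A.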

[10] = read-out: Fatty Acid-Binding Protein 1 (FABP1), FABP1 (gene 2168); test: LTEA_HepaRG_FABP1: Life Technologies and Expression Analysis (LTEA) Assay for Fatty Acid-Binding Protein 1 (FABP1) using HepaRG (AID 2283494)
Procedure, shortened: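 Differentiated human HepaRG cells exposed 48 h in serum-free induction medium to eight half-log concentrations up to 100 uM (0.5% DMSO), duplicate. FABP1 mRNA by qRT-PCR, normalised to ACTB, GAPDH, POLR2A; bidirectional fitting against DMSO.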

[11] = read-out: Cytochrome P450 4A22 (Homo sapiens) (UniProt Q5TCH4); test: LTEA_HepaRG_CYP4A22: Life Technologies and Expression Analysis (LTEA) Assay for Cytochrome P450 4A22 (CYP4A22) using HepaRG (AID 2283495)
Procedure, shortened: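 Gene expression measured by qRT-PCR against three housekeeping genes (ACTB, GAPDH, POLR2A), with gain or loss fitted relative to 0.5% DMSO vehicle. HepaRG cultures received 48 h chemical treatment, top concentration 100 uM, half-log steps, duplicate wells.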

[12] = read-out: Ezrin (EZR), EZR (gene 7430); test: LTEA_HepaRG_EZR: Life Technologies and Expression Analysis (LTEA) Assay for Ezrin (EZR) using HepaRG (AID 2283491)
Procedure, shortened: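 HepaRG, 48 h chemical exposure, 8-pt half-log series from 100 uM, 0.5% DMSO vehicle, duplicates. Read-out: EZR mRNA by TaqMan qRT-PCR (Fluidigm array), housekeeping-normalized; bidirectional curve fit vs DMSO baseline.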

CYP2C9 (gene 1559) = test: LTEA_HepaRG_CYP2C9: Life Technologies and Expression Analysis (LTEA) Assay for CYP2C9 using HepaRG (AID 2283484)
Procedure, shortened: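 Differentiated human HepaRG cells in serum-free induction medium were exposed 48 h to chemicals in 8-point half-log series from 100 uM (0.5% DMSO), in duplicate. CYP2C9 mRNA was measured by qRT-PCR, normalized to ACTB/GAPDH/POLR2A, with bidirectional fitting versus DMSO.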

[13] = read-out: DNA damage-inducible transcript 3 (DDIT3), DDIT3 (gene 1649); test: LTEA_HepaRG_DDIT3: Life Technologies and Expression Analysis (LTEA) Assay for DNA damage-inducible transcript 3 (DDIT3) using HepaRG (AID 2283488)
Procedure, shortened: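 HepaRG cells, 48 h after plating, exposed 48 h in serum-free induction medium to 8 half-log concentrations up to 100 uM in 0.5% DMSO, in duplicate. DDIT3 mRNA measured by TaqMan qRT-PCR, normalized to ACTB, GAPDH and POLR2A. Fitted bidirectionally against DMSO.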

Measured: AC50

Sequence of Cytochrome P450 2C19 (Homo sapiens) (P33261 whole entry, looked up): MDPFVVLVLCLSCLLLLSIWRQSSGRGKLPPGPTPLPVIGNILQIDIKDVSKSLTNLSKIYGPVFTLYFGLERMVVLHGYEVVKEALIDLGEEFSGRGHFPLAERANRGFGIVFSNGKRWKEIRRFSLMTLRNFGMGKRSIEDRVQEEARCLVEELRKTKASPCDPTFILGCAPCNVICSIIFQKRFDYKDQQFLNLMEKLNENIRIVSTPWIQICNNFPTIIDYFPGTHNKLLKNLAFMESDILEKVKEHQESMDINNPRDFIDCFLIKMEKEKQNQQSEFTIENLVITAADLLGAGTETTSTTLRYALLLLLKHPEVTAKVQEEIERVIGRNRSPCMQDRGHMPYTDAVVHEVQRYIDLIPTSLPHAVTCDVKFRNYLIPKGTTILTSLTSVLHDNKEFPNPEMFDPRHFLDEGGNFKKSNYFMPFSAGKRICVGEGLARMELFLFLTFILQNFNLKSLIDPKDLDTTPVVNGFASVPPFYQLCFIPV
Sequence of Cytochrome P450 3A7 (Homo sapiens) (P24462 whole entry, looked up): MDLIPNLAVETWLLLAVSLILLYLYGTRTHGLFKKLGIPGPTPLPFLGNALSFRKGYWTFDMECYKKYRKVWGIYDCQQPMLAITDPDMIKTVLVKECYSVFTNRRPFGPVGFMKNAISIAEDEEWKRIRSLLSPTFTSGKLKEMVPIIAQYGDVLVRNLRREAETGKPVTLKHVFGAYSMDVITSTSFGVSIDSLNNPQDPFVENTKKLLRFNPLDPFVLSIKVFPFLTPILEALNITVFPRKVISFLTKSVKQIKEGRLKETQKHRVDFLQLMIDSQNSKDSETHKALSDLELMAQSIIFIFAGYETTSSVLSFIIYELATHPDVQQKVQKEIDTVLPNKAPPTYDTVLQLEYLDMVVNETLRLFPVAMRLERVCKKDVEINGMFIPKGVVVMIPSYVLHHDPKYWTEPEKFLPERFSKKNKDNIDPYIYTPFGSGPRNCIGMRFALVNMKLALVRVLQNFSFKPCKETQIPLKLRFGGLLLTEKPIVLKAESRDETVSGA
Sequence of Cytochrome P450 3A4 (Homo sapiens) (P08684 whole entry, looked up): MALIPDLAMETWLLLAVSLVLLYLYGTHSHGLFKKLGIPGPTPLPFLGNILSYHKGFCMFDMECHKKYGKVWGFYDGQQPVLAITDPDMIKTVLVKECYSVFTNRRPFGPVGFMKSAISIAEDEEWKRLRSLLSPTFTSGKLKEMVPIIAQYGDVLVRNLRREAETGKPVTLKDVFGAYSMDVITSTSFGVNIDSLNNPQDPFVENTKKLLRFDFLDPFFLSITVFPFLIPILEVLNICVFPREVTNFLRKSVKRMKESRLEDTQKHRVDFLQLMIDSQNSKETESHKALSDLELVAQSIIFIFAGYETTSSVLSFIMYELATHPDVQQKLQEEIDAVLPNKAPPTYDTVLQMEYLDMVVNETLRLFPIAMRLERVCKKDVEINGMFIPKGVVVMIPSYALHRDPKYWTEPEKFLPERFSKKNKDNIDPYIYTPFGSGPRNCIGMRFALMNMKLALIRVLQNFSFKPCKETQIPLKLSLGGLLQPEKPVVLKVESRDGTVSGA

FC(F)C(F)(F)OCC(Cn1cncn1)c1ccc(Cl)cc1Cl (configuration not stated)
active: Caspase-3 (Homo sapiens) 82 µM | [3] 28.6 µM | [4] 31.7 µM | [5] 34.8 µM | CYP2C8 (gene 1558) 24.6 µM | CYP2E1 (gene 1571) 16.1 µM | CYP4A11 (gene 1579) 28.8 µM | [6] 35.2 µM | [8] 11.1 µM | [9] 49.8 µM | CYP3A5 (gene 1577) 83 µM | [10] 34.8 µM | [11] 16.6 µM
inactive: [1] | [2] | [7]

O=C(O)c1cc(Oc2ccc(C(F)(F)F)cc2Cl)ccc1[N+](=O)[O-]
active: [4] 50 µM | CYP2C8 (gene 1558) 8.77 µM | CYP4A11 (gene 1579) 50 µM | [9] 50 µM | [10] 20.3 µM
not listed: [6] | CYP3A5 (gene 1577) | CYP2C9 (gene 1559) | [13]
inactive: all other assays above

C#CCC1=C(C)C(OC(=O)C2C(C=C(C)C)C2(C)C)CC1=O (configuration not stated)
active: [4] 12.1 µM | CYP2E1 (gene 1571) 73.3 µM | CYP4A11 (gene 1579) 49.8 µM | [7] 11.1 µM | [8] 49.8 µM | [10] 49.8 µM
not listed: CYP2C8 (gene 1558) | CYP3A5 (gene 1577) | [11] | [13]
inactive: all other assays above

CCCSP(=O)(OCC)SCCC
active: [4] 2.48 µM | CYP2E1 (gene 1571) 25.8 µM | [10] 15.5 µM
not listed: CYP2C8 (gene 1558) | [6] | [11]
inactive: all other assays above
